Twelve compounds from publication PMC5540273 (PLoS ONE, 2017) can be followed below.

Among the test systems are S6K1; SBK1; SGK2; SGK3; SGK; SIK2; SIK; SLK; SNRK; SRC.
What all share (conditions): concentration: 1 μM, replicates: in singlicate; n = 1
The test system of assay [1] is RPS6KA5(Kin.Dom.2-C-terminal).
Assay [2] concerns T1, RSK1(Kin.Dom.1-N-terminal).
T1 construct: gene RPS6KA1

The subject of assay [3] is T2, RSK1(Kin.Dom.2-C-terminal).
T2 construct: gene RPS6KA1

Assay [4] deals with T3, RSK2(Kin.Dom.1-N-terminal).
T3 construct: gene RPS6KA3

Assay [5] has as its system T4, RSK2(Kin.Dom.2-C-terminal).
T4 construct: gene RPS6KA3

The subject of assay [6] is T5, RSK3(Kin.Dom.1-N-terminal).
T5 construct: gene RPS6KA2

Assay [7] deals with T6, RSK3(Kin.Dom.2-C-terminal).
T6 construct: gene RPS6KA2

Assay [8] has as its system T7, RSK4(Kin.Dom.1-N-terminal).
T7 construct: gene RPS6KA6

In assay [9] the test system is T8, RSK4(Kin.Dom.2-C-terminal).
T8 construct: gene RPS6KA6

The subject of another assay is T9, SNARK.
T9 construct: gene NUAK2
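Also: KINOMEscan kinase panel screen.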

As to `N#Cc1ccc(Oc2ccc(Nc3ncnc4cc[nH]c34)cc2Cl)cc1`, the “%Inh” value in assay [1] is listed as 0%; in assay [2], 20%; in [3], 17%; in assay [4], 19%; in assay [5], 0%; in assay [6] it was 9%. Moreover, the “%Inh” value in [7] turned out to be 23%; in assay [8] it was 16%; in [9] it was 32%; in the assay with S6K1 it was 10%; with SBK1, 27%; in the assay with SGK2, 34%. The “%Inh” value in the assay on SGK3 worked out at 28%; in the assay on SGK it was 31%; in the assay on SIK2, 37%; in the assay with SIK it was 0%; in the assay on SLK, 7%; in the assay on SNARK, 24%. For the same compound, the “%Inh” value in the assay with SNRK is 38%; in the assay with SRC it was 3%.

In the case of `FC(F)(F)c1ccc(-c2nn3ncccc3c2-c2ccnc(Nc3cccc(C(F)(F)F)c3)n2)cc1` [GW828205], the “%Inh” value worked out at 3% in assay [1]; 12% in [2]; 0% in assay [3]; 0% in assay [4]; 6% in assay [5]; 0% in assay [6]. The “%Inh” value in assay [7] came out at 0%; in [8], 0%; in [9], 3%; in the assay on S6K1, 0%; in the assay on SBK1, 0%; in the assay with SGK2, 0%. Further, the “%Inh” value worked out at 18% in the assay on SGK3; 0% in the assay with SGK; 0% in the assay with SIK2; 47% in the assay on SIK; 21% in the assay on SLK; 0% in the assay on SNARK. The “%Inh” value with SNRK and in the assay on SRC was 0% in each case.

In the case of `COc1cc2c(Nc3cccc(NC(=O)c4ccccc4)c3)ncnc2cc1OCCCN1CCOCC1` [GSK223810], the “%Inh” value in assay [1] was 0%; in assay [2], 2%; in assay [3], 0%; in [4], 18%; in assay [5], 20%; in [6], 13%. Further, the “%Inh” value in [7] came out at 11%; in [8] it was 20%; in [9], 14%; with S6K1, 0%; in the assay on SBK1, 34%; with SGK2, 13%. Further, the “%Inh” value in the assay on SGK3 was determined as 1%; in the assay on SGK, 0%; with SIK2 it was 7%; with SIK, 0%; in the assay with SLK, 0%; in the assay with SNARK it was 0%. The results for the “%Inh” value in the assay on SNRK and with SRC were 0% and 94.7%, respectively.

As to `COc1cc2ncnc(Nc3ccc(OCc4ccccc4Br)c(Cl)c3)c2cc1OC.Cl` [GI261590], the “%Inh” value in [1] worked out at 0%; in [2] it was 32%; in assay [3] it was 0%; in [4] it was 0%; in assay [5], 3%; in [6], 100%. Besides, the “%Inh” value in [7] was 0%; in assay [8] it was 0%; in [9] it was 0%; with S6K1, 11%; with SBK1, 7%; with SGK2 it was 11%. The “%Inh” value was found to be 0% with SGK3; 4% in the assay on SGK; 12% with SIK2; 0% with SIK; 86% in the assay on SLK; 0% in the assay on SNARK. For the same compound, the “%Inh” value in the assay with SNRK and in the assay on SRC was 0% throughout.

Take `Cl.c1ccc(Cn2ncc3cc(Nc4ncnc5ccccc45)ccc32)cc1` [GW273749]: the “%Inh” value in assay [1] amounted to 5%; in assay [2] it was 11%; in assay [3], 3%; in [4], 0%; in [5] it was 0%; in [6] it was 0%. Further, the “%Inh” value in [7] is reported as 0%; in assay [8], 0%; in [9] it was 17%; in the assay with S6K1 it was 4%; with SBK1, 7%; in the assay with SGK2 it was 0%. Further, the “%Inh” value stood at 0% with SGK3; 0% in the assay with SGK; 0% in the assay on SIK2; 0% in the assay with SIK; 0% with SLK; 10% with SNARK. The “%Inh” value turned out to be 0% in the assay on SNRK and 10% with SRC.

As for `O=C(Nc1ccccc1)Nc1ccc(Oc2ccc3nccn3n2)cc1`, the “%Inh” value is 19% in assay [1]; 5% in [2]; 0% in assay [3]; 0% in assay [4]; 0% in assay [5]; 6% in assay [6]. In addition, the “%Inh” value (in [7]; in assay [8]; in assay [9]; in the assay with S6K1; with SBK1; with SGK2) was 0% each time. The “%Inh” value in the assay with SGK3 worked out at 3%; with SGK, 0%; in the assay on SIK2, 0%; in the assay on SIK it was 0%; in the assay with SLK it was 20%; in the assay with SNARK, 0%. Besides, the “%Inh” value in the assay with SNRK and with SRC was 0% throughout.

Consider `Nc1nc(-c2ccccn2)c(-c2ccnc3ccccc23)s1` [GW548057], for which the “%Inh” value in [1] came to 33%; in assay [2] it was 5%; in assay [3], 39%; in [4] it was 0%; in assay [5], 9%; in assay [6], 0%. For the same compound, the “%Inh” value in [7] was 1%; in assay [8] it was 0%; in [9] it was 76%; in the assay with S6K1, 0%; in the assay on SBK1, 0%; with SGK2, 0%. Further, the “%Inh” value turned out to be 6% in the assay with SGK3; 0% with SGK; 0% with SIK2; 0% in the assay with SIK; 7% in the assay with SLK; 0% in the assay on SNARK. The results for the “%Inh” value with SNRK and in the assay with SRC were 0% and 12%, respectively.

As for `CN1c2ccc(-c3ccc(C(=O)NCCO)cc3)cc2-c2[nH]ncc2S1(=O)=O`, the “%Inh” value in assay [1] is on record as 14%; in assay [2], 0%; in assay [3] it was 26%; in [4], 12%; in assay [5], 41%; in [6] it was 0%. For the same compound, the “%Inh” value in assay [7] is given as 35%; in assay [8], 3%; in assay [9], 27%; in the assay on S6K1 it was 33%; in the assay on SBK1, 0%; with SGK2, 23%. In addition, the “%Inh” value in the assay on SGK3 came to 0%; with SGK it was 10%; with SIK2, 16%; with SIK it was 16%; in the assay with SLK, 25%; in the assay on SNARK it was 0%. In addition, the “%Inh” value stood at 0% with SNRK and 46% in the assay on SRC.

Take `C[C@@H]1CCN(C(=O)CO)C[C@@H]1N(C)c1ncnc2[nH]ccc12`: the “%Inh” value in [1] was found to be 13%; in [2], 0%; in assay [3], 4%; in assay [4], 0%; in assay [5] it was 0%; in assay [6], 0%. Also, the “%Inh” value in assay [7] came out at 23%; in assay [8], 0%; in [9], 30%; in the assay with S6K1, 1%; with SBK1, 0%; in the assay on SGK2, 0%. Moreover, the “%Inh” value in the assay with SGK3 is 1%; with SGK it was 0%; in the assay on SIK2, 0%; with SIK, 10%; with SLK, 0%; in the assay with SNARK, 10%. The figures for the “%Inh” value in the assay on SNRK and in the assay with SRC were 3% and 6%, respectively.

In the case of `CC(=O)Nc1n[nH]c2ncc(-c3ccccc3)cc12` [SB-548492], the “%Inh” value in [1] was found to be 0%; in assay [2] it was 1%; in [3] it was 100%; in [4] it was 20%; in assay [5] it was 0%; in assay [6], 41%. The “%Inh” value in [7] turned out to be 0%; in assay [8], 36%; in assay [9] it was 12%; in the assay on S6K1 it was 50%; with SBK1, 4%; with SGK2, 9%. The “%Inh” value was 14% in the assay with SGK3; 20% in the assay with SGK; 12% in the assay with SIK2; 14% in the assay with SIK; 20% in the assay with SLK; 3% in the assay on SNARK. The “%Inh” value with SNRK is given as 1%; in the assay on SRC it was 0%.

Consider `Fc1cccc(COc2ccc(Nc3ncnc4sc(-c5ccc[nH]5)cc34)cc2Cl)c1` [GW707818], for which the “%Inh” value in [1] was found to be 20%; in [2], 25%; in assay [3], 8%; in [4], 0%; in assay [5], 0%; in [6], 0%. The “%Inh” value in assay [7] is listed as 5%; in assay [8] it was 0%; in [9] it was 5%; with S6K1 it was 0%; in the assay on SBK1 it was 0%; with SGK2, 0%. Besides, the “%Inh” value worked out at 19% in the assay on SGK3; 0% with SGK; 0% in the assay on SIK2; 0% in the assay on SIK; 24% with SLK; 15% in the assay with SNARK. The “%Inh” value in the assay on SNRK turned out to be 1%; in the assay on SRC, 0%.

With `Cl.c1ccc(Cn2ccc3cc(Nc4ncnc5ccccc45)ccc32)cc1` [GW275568], the “%Inh” value was 39% in assay [1]; 41% in assay [2]; 23% in assay [3]; 0% in assay [4]; 34% in assay [5]; 2% in assay [6]. Further, the “%Inh” value in [7] was 4%; in assay [8] it was 0%; in [9], 26%; in the assay on S6K1, 0%; with SBK1, 0%; in the assay with SGK2 it was 0%. Moreover, the “%Inh” value in the assay with SGK3 came out at 46%; in the assay on SGK, 0%; in the assay with SIK2, 2%; in the assay with SIK it was 0%; in the assay on SLK it was 32%; in the assay with SNARK it was 35%. Moreover, the entries for the “%Inh” value in the assay with SNRK and with SRC were 14% and 4%, respectively.
